Measured values published in PubChem BioAssay AID778 (Sanford-Burnham Center for Chemical Genomics, 2007).
Screen size: about 96,000 compounds; about 20,000 (21%) were called active.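 The calls were made as follows: active = CYP2C19 inhibition above a set limit at 5 µM in the primary screen (cut at about 50% in these data); inactive = the rest.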 A selection follows.

molecular target: Cytochrome P450 2C19 (Homo sapiens) (UniProt P33261); test: blockers of cytochrome P450 2C19 activity – biochemical, luminescence, ADME assay, primary screen (AID 778); conditions: CYP2C19 Supersomes, luciferin-H EGE luminescence, 30 min; at 5 µM; stronger effect = higher value;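 also: plate controls were negative control wells for no effect and 2.5 mM tranylcypromine positive control for full effect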
Sequence (P33261 whole entry, looked up): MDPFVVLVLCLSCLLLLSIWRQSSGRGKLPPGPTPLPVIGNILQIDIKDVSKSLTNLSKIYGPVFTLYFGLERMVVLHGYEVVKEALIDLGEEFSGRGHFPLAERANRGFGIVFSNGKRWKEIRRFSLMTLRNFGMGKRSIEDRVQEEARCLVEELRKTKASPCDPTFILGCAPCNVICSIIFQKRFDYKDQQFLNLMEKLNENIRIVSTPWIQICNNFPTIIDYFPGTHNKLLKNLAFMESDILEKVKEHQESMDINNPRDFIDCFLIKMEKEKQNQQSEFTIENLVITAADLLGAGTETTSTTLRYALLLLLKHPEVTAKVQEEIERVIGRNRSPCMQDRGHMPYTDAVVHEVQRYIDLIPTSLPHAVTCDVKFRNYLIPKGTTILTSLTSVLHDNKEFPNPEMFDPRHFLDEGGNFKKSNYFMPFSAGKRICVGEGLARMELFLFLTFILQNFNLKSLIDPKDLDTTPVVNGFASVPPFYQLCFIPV

| SMILES | inhibition |
| --- | --- |
| COc1ccc(CCNC(=O)c2ccco2)cc1 | 55.3% (active) |
| CCC(C)c1ccc(O)c(/C=N/O)c1 (centres undefined) | -21.8% (inactive) |
| Cc1ccc(NC(=S)NCCN2CCOCC2)cc1 | 23% (inactive) |
| COc1ccccc1-c1cc(C(=O)NCCCn2ccnc2)no1 | 78.5% (active) |
| Cc1ccc(C(=O)NC2CC(C)(C)NC(C)(C)C2)c(C)c1 | -14.1% (inactive) |
| COc1ccc(-c2cc3nc(C)c(CCC(=O)NC(C)CCc4ccco4)c(C)n3n2)c(OC)c1 (centres undefined) | 30.5% (inactive) |
| O=C(Nc1cc2ccccc2oc1=O)C1CCCCC1 | 0.3% (inactive) |
| CCN(CC)P(=O)(C(NC(=O)OC)C(F)(F)C(F)(F)C(F)(F)C(F)F)N(CC)CC (centres undefined) | 10% (inactive) |
| CCOC(=O)C1CCCN(Cc2nc(N)nc(Nc3ccc(C)cc3)n2)C1 (centres undefined) | 6.3% (inactive) |
| CCOC(=O)c1ccc2c(c1)nc(SCC(=O)NC(C)C)n2CC | 85.7% (active) |
| CCCNc1ncnc2sc(C)c(C)c12 | 29.6% (inactive) |
| Cc1ccc2c(c1)C(O)(CC(=O)c1cccnc1)C(=O)N2 (centres undefined) | 10.2% (inactive) |
| O=C1CCCc2c1[nH]c1ccc(Br)cc21 | 15.9% (inactive) |
| Cc1ccc2[nH]c3c(=O)n(Cc4ccccn4)cnc3c2c1 | -0.8% (inactive) |
| CCC(=O)N(Cc1ccccc1)c1ccccn1 | -5.8% (inactive) |
| O=C(Nc1ccc2ccccc2c1)Nc1ccc2snnc2c1 | 5.2% (inactive) |
| COc1ccc(CCNC(=O)C2CCN(c3nn4c(=O)cc(C)nc4s3)CC2)cc1OC | -7% (inactive) |
| COc1cccc(CNc2nc3nc4c(c(=O)n3[nH]2)CCC4)c1 | -17.3% (inactive) |
| C=C(C)Cn1c(N2CCN(CC)CC2)nc2c1c(=O)[nH]c(=O)n2C | -24.3% (inactive) |
| CCOC(=O)C1(Cc2ccc(O)cc2)NC(c2ccccc2F)C2C(=O)N(C)C(=O)C21 (centres undefined) | -4.2% (inactive) |
| O=C(c1cc(-c2cccs2)on1)N1CCCCC1 | 14.3% (inactive) |
| CCC1(C)Cc2c(sc3nnn(CC(=O)Nc4ccc(Cl)cc4)c(=O)c23)CO1 (centres undefined) | 22.1% (inactive) |
| O=C(Nc1nc2ccc(S(=O)(=O)N3CCCC3)cc2s1)C1CCCO1 (centres undefined) | -2.2% (inactive) |
| CC1=CC(C)(C)NC(=S)N1c1ccccc1 | 58.1% (active) |
| CCc1ccc(/C=N/NC(=O)c2ccc(OC3CCCC3)cc2)s1 | 25.8% (inactive) |

| SMILES | inhibition |
| --- | --- |
| CCN(CC)S(=O)(=O)c1ccc(N2CCOCC2)c(C(=O)O)c1 | 9.1% (inactive) |
| Cc1cc(C)c2nc(NC(=O)c3ccc4c(c3)OCO4)sc2c1 | -1.4% (inactive) |
| CCOc1ccc(C(=O)Nc2cc(OC)ccc2OC)cc1 | 77% (active) |
| CCC(c1nnnn1Cc1ccco1)N(CCc1ccccc1)Cc1cc2cccc(C)c2[nH]c1=O (centres undefined) | 38.3% (inactive) |
| Cc1ccc(-c2noc(CSc3nnc(-c4cccs4)n3C)n2)cc1 | 23% (inactive) |
| O=C(O)C1CC=CCC1C(=O)Nc1ccccc1C(=O)N1CCN(c2ccccc2)CC1 (centres undefined) | -10.7% (inactive) |
| Oc1c(C=Nc2cccc3nsnc23)ccc2ccccc12 | 45.4% (inactive) |
| COc1cccc(-c2nc(S(=O)(=O)c3ccccc3)c(N3CCOCC3)o2)c1 | 27.7% (inactive) |
| Cc1cc(C(=O)OC(C)C(=O)Nc2cccc(S(=O)(=O)N3CCOCC3)c2)c(C)o1 (centres undefined) | 96.4% (active) |
| CC(=O)c1cc(NC(=O)c2ccccc2)c(=O)oc1/C=C/N(C)C | 0.3% (inactive) |
| CCn1cc(C(=O)NCc2ccc3c(c2)OCO3)c2cc(OC)c(OC)cc2c1=O | 15.2% (inactive) |
| CCn1c(=O)cc(OCC(=O)NCCCN2CCN(c3cccc(Cl)c3)CC2)c2ccccc21 | 26.7% (inactive) |
| CCCCCOC(=O)NCCOC(=O)Nc1ccc(C(=O)OCC)cc1 | 4.4% (inactive) |
| COc1ccc2c(c1OC)C(=O)c1ccccc1C2=O | 17% (inactive) |
| CC1Cc2cc(/C(O)=C3\C(=O)C(=O)N(CCN4CCOCC4)C3c3ccccc3F)ccc2O1 (centres undefined) | -2.6% (inactive) |
| CCCCCNC(=O)Cc1ccc(OC)cc1 | 92.4% (active) |
| O=C(c1ccc2c(c1)OCCO2)C1CCN(S(=O)(=O)c2cccc(F)c2)CC1 | 35.4% (inactive) |
| COc1cc2c(cc1NC(=O)CN1CCN(S(=O)(=O)c3ccc(F)cc3)CC1)oc1ccccc12 | 11.9% (inactive) |
| CCOC(=O)c1cn(CC(=O)Nc2ccc(C(C)C)cc2)nn1 | 62% (active) |
| CC(=O)C1=C(O)C(=O)N(c2ccc(S(N)(=O)=O)cc2)C1c1ccccc1F (centres undefined) | -8% (inactive) |
| CCOC(=O)N1CCN(CC(=O)c2c(C)[nH]c3ccccc23)CC1 | 88% (active) |
| Cc1ccc(S(=O)(=O)n2nc(OC(=O)C(C)(C)C)cc2N)cc1 | 21.6% (inactive) |
| c1cncc(-c2nnc3n2C2(CCCCC2)Cc2ccccc2-3)c1 | 3% (inactive) |
| Fc1ccc(N2N=C(c3cccs3)CC2c2ccco2)c(F)c1 (centres undefined) | 2.3% (inactive) |
| Cc1ccccc1OC(=O)Cn1c(C(F)(F)F)nc2ccccc21 | 35.4% (inactive) |

| SMILES | inhibition |
| --- | --- |
| Cc1ccc(Cl)cc1NC(=O)COC(=O)C1CCCCC1 | 32.1% (inactive) |
| Cc1nc(NCc2ccccc2)c(C(N)=O)c2c1COC(C)(C)C2 | 48.5% (inactive) |
| Cc1ccccc1CS(=O)(=O)CC1(O)CCN(C(=O)c2cccc(C(F)(F)F)c2)CC1 | 19.1% (inactive) |
| Cc1cnc(NC(=O)C2CCCC2)s1 | 17.5% (inactive) |
| FC(F)(F)c1nnc2sc(-c3ccco3)nn12 | 10.3% (inactive) |
| c1cc(-c2nn[nH]n2)ccc1CN1CCCCC1 | -11.4% (inactive) |
| Cc1nc(C)c(C(=O)Nc2ccc(C)c(F)c2)o1 | -9% (inactive) |
| c1ccc(-n2nnnc2N2CCOCC2)cc1 | 33.5% (inactive) |
| CCOCCn1c(C(C)C)nc2ccccc21 | 15.5% (inactive) |
| COc1ccc(C(F)(F)F)cc1N/C=C\c1nnnn1-c1ccc(C)cc1 | 40.8% (inactive) |
| Cc1nc2ncnn2c(C)c1CCC(=O)N1CCN(C(=O)c2ccco2)CC1 | -9.1% (inactive) |
| CN(c1cccc(NC(=O)Nc2ccc(Cl)cc2)c1)S(C)(=O)=O | 28.5% (inactive) |
| CCOC(=O)C1C(=O)NCC1c1ccccc1 (centres undefined) | -0.1% (inactive) |
| Cc1cc(C)c2c(n1)nn1c(-n3ccnc3)cc(C)nc21 | 4.7% (inactive) |
| Cc1ccc2oc(=O)c3cnn(CC(=O)N(Cc4ccco4)C4CCCCC4)c3c2c1 | 7.4% (inactive) |
| COc1ccc2c(c1OC)C(=O)OC2Nc1nc(-c2ccccc2)cs1 (centres undefined) | 12% (inactive) |
| CCCCn1nnnc1NCc1cc(OC)c(OC)c(OC)c1 | 79.8% (active) |
| CCOC(=O)c1cnc(SCC(=O)Nc2cccc(OC)c2)nc1N | -12.1% (inactive) |
| Cc1[nH]n(-c2ccccc2)c(=O)c1CCOC(=O)c1ccc(C(F)(F)F)cc1 | 31.8% (inactive) |
| CC(c1ccccc1)n1c(NCCCn2ccnc2)nc2c1c(=O)[nH]c(=O)n2C (centres undefined) | 55.9% (active) |
| Cc1cc(C)cc(N(CC(=O)N2CC=C(c3ccccc3)CC2)S(=O)(=O)c2c(C)noc2C)c1 | 89.1% (active) |
| O=C(COc1ccccc1Cl)Nn1cnnc1 | 41.3% (inactive) |
| CCOc1nc(OCC)nc(-n2cc(-c3ccccc3)nn2)n1 | 3.5% (inactive) |
| c1ccc2c(c1)C(=NC1CCCCC1)NC2=NC1CCCCC1 | 4.5% (inactive) |
| O=C(COc1ccccc1)NCCc1nc2ccccc2[nH]1 | 65.9% (active) |

| SMILES | inhibition |
| --- | --- |
| Cc1ccsc1-c1nc(CSCC(=O)NCCN2CCCC2)c(C)o1 | 1.6% (inactive) |
| CCN(CC)Cc1csc2ccc(Br)cc12 | 5.2% (inactive) |
| Cc1ccc(C(=O)Nc2nnc(-c3ccncc3)s2)o1 | 27% (inactive) |
| Cn1c(-c2ccc(F)cc2)cnc1SCC(=O)NCc1ccco1 | 10.8% (inactive) |
| Cc1nc(CNS(=O)(=O)c2cccnc2)cs1 | 19.3% (inactive) |
| C=CCOC(=O)C1=C(C)NC(C)=C(C(=O)OCC=C)C1c1cccs1 | 77% (active) |
| Cc1cc(C)cc(NC(=O)C2CCN(c3nc(C)cc(C)n3)CC2)c1 | -2.3% (inactive) |
| CSc1ccc(-c2c(C#N)c(N)nc3c2c(C)nn3-c2ccccc2)cc1 | 4.1% (inactive) |
| CC(=O)Nc1ccc(N2C(=O)CCC2=O)cc1C | 9.8% (inactive) |
| O=C(Nc1ccccc1N1CCN(c2ccccc2)CC1)c1cccc(F)c1 | 79.2% (active) |
| COc1ccc(S(=O)(=O)N2CCCC(C(=O)N3CCN(C)CC3)C2)cc1C (centres undefined) | 30% (inactive) |
| CCN(c1ccccc1)S(=O)(=O)c1ccc(C(=O)Nc2nccs2)cc1 | -4.3% (inactive) |
| O=C(OCN1C(=O)c2ccccc2C1=O)/C(=C\c1ccco1)NC(=O)c1ccccc1 | 17.6% (inactive) |
| COCCCn1c(Cc2csc(Nc3cccc(Cl)c3)n2)nnc1SCC(=O)OC1CCCCC1 | 27.4% (inactive) |
| O=C1C2C3C=CC(C4CC34)C2C(=O)N1/N=C/c1ccc(-c2ccccc2[N+](=O)[O-])o1 (centres undefined) | 72.2% (active) |
| O=C(CCCn1c(SCC(=O)c2ccc(F)cc2)nc2ccccc2c1=O)NCc1ccco1 | 70% (active) |
| CCOc1cc(/C=N/n2cnnc2)c(Br)cc1O | 5.4% (inactive) |
| O=C(NC1CCCCC1)n1c(=O)oc2cc(S(=O)(=O)N3CCCCC3)ccc21 | 6.9% (inactive) |
| CSc1ccc(S(=O)(=O)Nc2cccc(F)c2)cc1 | 99.4% (active) |
| Cc1nc(-c2ccccc2)sc1C(=O)/C=C/c1ccccc1 | 16.8% (inactive) |
| CCCn1c(=O)c(-c2ccccc2)c(O)c2ccccc21 | -13.5% (inactive) |
| CC1CN(c2nc(-c3ccccc3)nnc2-c2ccccc2)CC(C)O1 (centres undefined) | -3.1% (inactive) |
| Cc1nc(Nc2ccc3c(c2)OCCO3)c2nnn(Cc3ccccc3Cl)c2n1 | 83.2% (active) |
| CCOC(=O)N1CCN(C(=O)C2CC(c3ccc(F)cc3)=NO2)CC1 (centres undefined) | 1.7% (inactive) |
